# Rows were chosen to be rich in hits. Some 18% of all compounds tested hit in one or more screens of this group.
# VDR inh: Inhibitors of the vitamin D receptor (VDR): qHTS; Potency, µM, actives largely listed as inhibitors; VDR-SRC2-3 peptide fluorescence polarization, 2 h; AID 504847, 2011; actives 0.93% (n = 400,000); Vitamin D3 receptor (Homo sapiens), P11473
# Target sequence (P11473 whole entry, looked up): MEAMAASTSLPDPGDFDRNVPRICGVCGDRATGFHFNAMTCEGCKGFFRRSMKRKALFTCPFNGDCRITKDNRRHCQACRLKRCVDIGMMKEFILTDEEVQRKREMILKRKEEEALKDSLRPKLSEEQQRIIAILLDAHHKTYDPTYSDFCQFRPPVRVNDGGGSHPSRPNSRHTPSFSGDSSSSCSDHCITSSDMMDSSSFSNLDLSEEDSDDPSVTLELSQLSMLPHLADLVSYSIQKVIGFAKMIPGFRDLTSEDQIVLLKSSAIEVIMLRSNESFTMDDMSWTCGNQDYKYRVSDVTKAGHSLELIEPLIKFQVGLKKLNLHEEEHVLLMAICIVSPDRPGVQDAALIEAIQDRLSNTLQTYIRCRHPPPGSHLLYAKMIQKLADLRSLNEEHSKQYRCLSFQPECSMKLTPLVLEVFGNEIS
#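 After 23 nl compound addition and a short centrifugation, plates sat for 2 hours at ambient temperature; polarization of fluorescence then indicated loss of VDR binding to peptide SRC2-3.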
# DT40 TDP1 no CPT: qHTS for Inhibitors of human tyrosyl-DNA phosphodiesterase 1 (TDP1): qHTS in cells in absence of CPT. DT40 Tdp1-/- hTDP1 cells, no CPT, ATP luminescence, 48 h. Potency, µM (doses to about 46.2 µM), usual class: inhibitors. actives 15% (n = 420,000); also: nearly all actives have a fitted effect of over 55% in size
#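 Readout: luminescence from CellTiter-Glo after 30 min in the dark at RT. Cells: DT40 Tdp1-/- with stable hTDP1, 400/well. Exposure: compounds alone, ≥48 hr, 37 °C.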
# KAT2A inh: qHTS Assay for Inhibitors of GCN5L2; AID 504327, 2011; Potency, µM (highest dose often 58.9 µM), hits mostly inhibitors; Histone acetyltransferase KAT2A (Homo sapiens), Q92830; actives 0.21% (n = 390,000); GCN5L2 HAT assay, ThioGlo1 CoA-SH fluorescence
#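 GCN5L2 (20 nM) in 50mM HEPES pH 7.5, 0.1mM EDTA, 0.01% Tween-20 preincubated 15 min with compounds at room temperature. Reaction started with H3(1-25) 75uM, acetyl-CoA 70uM, ThioGlo1 50uM; CoA-thiol fluorescence (Ex340/Em540) read at 0 and 20 min.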
# TDP1 block: qHTS Assay for Inhibitors of Tyrosyl-DNA Phosphodiesterase (TDP1) | Tyrosyl-DNA phosphodiesterase 1 (Homo sapiens), Q9NUW8 | recombinant TDP1, AlphaScreen DNA substrate cleavage | Potency, µM (highest dose often 130 µM), actives largely listed as inhibitors | actives 0.28% (n = 350,000) | AID 485290, 2010; also: nearly all actives have a fitted effect of over 40% in size
#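 Compounds were preincubated with Tdp1 (1 nM final) for 15 min at room temperature before substrate (15 nM final) started a 5 min reaction; beads (10 ug/ml final) were then added for 10 min before AlphaScreen detection.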
# DT40 TDP1 CPT: qHTS for Inhibitors of human tyrosyl-DNA phosphodiesterase 1 (TDP1): qHTS in cells in presence of CPT; chicken DT40 Tdp1-/-;hTDP1 cells + 20 nM CPT, ATP luminescence, 48 h; Potency, µM (top dose mostly 46.2 µM), usual class: inhibitors; actives 12% (n = 420,000); AID 686979, 2013; also: nearly all actives have a fitted effect of over 55% in size
#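 Chicken DT40 Tdp1-/- cells complemented with human TDP1, 400 cells/well, exposed to compounds plus 20 nM camptothecin for at least 48 h at 37 C; viability read as ATP content by CellTiter-Glo luminescence.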
# PLK1 PBD block: qHTS for Inhibitors of PLK1-PDB (polo-like kinase 1 - polo-box domain): Primary Screen. actives 2.8% (n = 360,000). Potency, µM, most hits filed as inhibitors. Plk1 PBD binding of FITC phosphopeptide, fluorescence polarization; also: series mostly up to about 57 µM; nearly all actives have a fitted effect of over 65% in size
# Numbers stand for hits; n = inactive; u = inconclusive; x = not tested or not shown. Calls follow the shape of the dose curve; as a rule, active = well fitted curve in the direction sought with a large enough effect; inconclusive = small, poorly fitted or top-dose-only effect, or another doubt; inactive = no such curve, though single readings can be large; an effect the other way counts as inactive or inconclusive.
SMILES,VDR inh,DT40 TDP1 no CPT,KAT2A inh,TDP1 block,DT40 TDP1 CPT,PLK1 PBD block
COc1ccc2c(C)c(CCC(=O)NCc3ccccc3OC)c(=O)oc2c1,n,n,n,n,n,x
O=C(Nc1cc(Cl)cc(Cl)c1)c1ccc(F)c(S(=O)(=O)N2CCCCCC2)c1,n,10µM,n,n,5.2µM,x
CCOC(=O)Cc1ccc(NC(=O)c2ccc(C(C)(C)C)cc2)cc1,n,14.6µM,n,n,18.4µM,5.32µM
CCOC(=O)C1=C(C)N(C[C@@H]2CC[C@@H](Cc3ccc4cc(OC)ccc4c3)O2)C(=O)NC1c1ccccc1 (stereo partly drawn),n,u,n,n,20.6µM,n
CCc1ccccc1NC(=O)C1=CC(c2ccc(OC)c(OC)c2)=NS(=O)(=O)N1C,n,n,n,n,n,n
COc1ccc(CCNC(=O)c2c(O)c3ccccc3[nH]c2=O)cc1OC,n,u,n,x,n,n
CN(C)c1ccc(CNC(=O)c2cc3cc(S(=O)(=O)N4CCCCC4)ccc3n2C)cc1,n,u,n,n,u,x
COc1ccc(C(=O)NC2CC2)cc1OC1CCN(Cc2ccc(F)cc2Cl)CC1,n,18.4µM,x,x,u,n
CCCSc1ccc([C@@H]2[C@@H]3C(=O)N(C)C(=O)[C@@H]3[C@]3(C(=O)OC)CCCN23)cc1OC,n,u,n,n,18µM,n
Cc1ccc(-n2ncc(C(=O)NCc3cccs3)c2C2CCN(C(=O)OC(C)(C)C)CC2)c(C)c1,n,u,n,n,u,x
COc1cccc(C(=O)/C=C/Nc2ccc(S(=O)(=O)Nc3cccc(C(C)=O)c3)cc2)c1,n,16µM,n,n,18µM,n
COc1ccc(OC)c(NC(=O)Cc2c(C(=O)O)n(C)c3ccc(C)cc23)c1,u,n,n,n,n,x
NC(=S)NNc1cccc2cccnc12,u,11.6µM,n,n,6.51µM,u
COc1ccccc1NC(=O)c1oc2ccccc2c1NC(=O)C1CCCCC1,n,u,n,n,n,x
CC(=O)c1cccc(NC(=O)COc2ccccc2C(=O)c2cc(C#N)c(=O)n(C3CCCCC3)c2)c1,n,11.6µM,n,n,u,n
O=C(NCC(c1ccc(F)cc1)N1CCOCC1)c1ccc(OCc2ccccc2)cc1 (stereo not drawn),n,20.6µM,n,n,18.4µM,n
COc1cc2c(c(OC)c1OC)-c1c(cc3c(c1O)OCO3)C[C@@H](C)[C@@H](C)C2,n,u,n,n,23µM,n
C=C1[C@@H]2CC[C@H](C2)C1(C)C,n,x,n,n,x,x
O=C(Nc1ccc(F)c(Cl)c1)c1cc(C2CCCCN2C(=O)CCCc2ccccc2)on1 (stereo not drawn),x,18µM,x,x,u,n
CSc1ccccc1NC(=O)c1noc2c1CCC2,n,n,u,16µM,u,u
Cc1nn(C)c(C(=O)Sc2cccc(Cl)c2)c1[N+](=O)[O-],40µM,2.9µM,n,x,4.6µM,4.2µM
Cc1ccc(S(=O)(=O)NCc2ccncc2)cc1,n,3.7µM,n,n,4.1µM,n
COc1ccc(S(=O)(=O)N2CCCCC2c2cc(C(=O)NCc3ccccc3)no2)cc1 (stereo not drawn),x,u,x,x,25.9µM,n
COc1ccc(C(=O)N/N=C/c2c(CO)cnc(C)c2O)cc1,n,23.1µM,n,n,5.8µM,n
CC(=O)c1ccc(-c2cnc3c(NC=O)cc(-c4ccc(N5CCN(C)CC5)cc4)cn23)cc1,x,20.6µM,x,x,u,n
COc1cccc(C(=O)N2CCCCC2CCN2CCCCC2)c1 (stereo not drawn),n,n,n,n,n,x
CCOc1cc(N2CCOCC2)c(OCC)cc1NC(=O)COC(=O)c1c(C)noc1C,x,u,x,x,u,n
CCCCOCCCNC(=O)c1ccc([N+](=O)[O-])c(C)c1,n,n,n,n,n,n
